A selection: hits, their analogues and other compounds. The true share with any hit is near 12%.
AMA1 RON2 block – AMA1-RON2 (P. falciparum) interaction inhibition. AlphaScreen AMA1-biotinylated RON2 peptide binding. Potency, µM (highest dose often 58.2 µM), for the others: at the top dose activity change, negative = inhibition, hits mostly inhibitors. 360,000 compounds, 0.2% hits. AID 720542;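 also: 0% = vehicle wells and -100% = peptide control; nearly all actives have a fitted effect of over 45% in size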
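AMA1 (3D7) with his tag at 25 nM final met compounds first, then biotinylated RON2 peptide at 25 nM; detection used donor plus acceptor beads, 10 µg/mL apiece, read by AlphaScreen after 30 min at room temperature.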
NS1 function inh – blocks influenza NS1 protein function; Potency, µM (highest dose often 46.1 µM), for the others: top-dose activity, positive = more growth; 270,000 compounds, 0.4% hits; calls by dose curve; also: actives are rising curves; nearly all actives have a fitted effect of over 50% in size
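A cell-based growth assay was used: compounds that relieve NS1-induced slow growth of budding yeast raise OD600. Assay medium was yeast nitrogen base with ammonium sulphate and -URA supplement, pH 6.0, with 2% galactose.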
Pf growth 48h – P. falciparum growth inhibition at 48 hours (one generation); Potency, µM (doses to about 28.7 µM), for the others: at the top dose activity change, negative = inhibition, actives largely listed as inhibitors; 310,000 compounds, 5.9% hits; AID 504832; P. falciparum luciferase growth in erythrocytes, 48 h; also: % is scaled to controls: 0 for no effect and ±100 for the full control effect
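Erythrocytes infected with P. falciparum carrying an integrated firefly luciferase reporter (2% hematocrit, 0.1% parasitemia final) were exposed to compounds in RPMI 1640 with 0.5% Albumax at 37 C, 5% CO2. Growth inhibition was scored as reduced luminescence.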
SARS PLP yeast – SARS-CoV PLP inhibition in yeast; 330,000 compounds, 0.19% hits; AID 485353; S. cerevisiae expressing SARS-CoV PLpro, growth rescue; Potency, µM (doses to about 32.9 µM), inactives show at the top dose activity, positive = growth rescue, most hits filed as activators; calls by dose curve; also: 0% is about no effect; nearly all actives have a fitted effect of over 55% in size
HCV inhibitor – inhibitors of hepatitis C virus infection | Huh7.5.1 HCVcc-Cre infection, luciferase reporter, 44 h | Potency, µM (top dose mostly 41.8 µM), for inactives: top-dose activity change, negative = inhibition, usual class: inhibitors | 340,000 compounds, 3.4% hits; also: % is scaled to controls: 0 for no effect and ±100 for the full control effect
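Reporter virus HCVcc-Cre (~0.5 moi) infects cells exposed to compound; seeding density 1,000 cells/well with 4 h settling beforehand. Luminescence, 15 sec read, taken 44 h post-infection following a 15 min RT substrate incubation.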
Pf growth 96h – inhibits malaria parasite growth, 96 h | P. falciparum luciferase reporter growth, 96 h | Potency, µM (titrated, usually from 28.7 µM), for inactives: at the top dose activity change, negative = inhibition, most hits filed as inhibitors | 320,000 compounds, 6.9% hits; also: % is scaled to controls: 0 for no effect and ±100 for the full control effect
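Two-generation exposure (96 h) targets delayed-death phenotype. Reporter parasites carrying integrated firefly luciferase, in red cells at 2% hematocrit and 0.05% parasitemia final, kept at 37 C, 5% CO2; luminescence loss indicates inhibition.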
* marks the source's active call; other numbers are inactive results. Unless noted, calls follow the shape of the dose curve; as a rule, active = well fitted curve in the direction sought with a large enough effect; inconclusive = small, poorly fitted or top-dose-only effect, or another doubt; inactive = no such curve, though single readings can be large; an effect the other way counts as inactive or inconclusive. Potency is read from the fitted curve at half-maximal effect.

Results for O=C(CC12CC3CC(CC(C3)C1)C2)NC(=S)Nc1ccc(CN2CCOCC2)cc1 ?
AMA1 RON2 block: -5%; NS1 function inh: 4%; Pf growth 48h: inconclusive; SARS PLP yeast: 0%; HCV inhibitor: -14%; Pf growth 96h: 23%

Results for O=[As](O)(O)c1ccc(NCc2ccccc2)cc1 ?
NS1 function inh: 1%

Results for CCOC(=O)c1c(NC(=O)CSc2nnc(C)s2)sc2c1CCCCC2 ?
AMA1 RON2 block: -18%; NS1 function inh: -1%; Pf growth 48h: -17%; SARS PLP yeast: -9%; HCV inhibitor: 10µM*; Pf growth 96h: 17%

What do the screens show for `O=C(OCc1ccccc1)N1CCC2CC1c1cc(N3CCN(S(=O)(=O)c4cccc5ccccc45)CC3)ccc12` (centres undefined)?
AMA1 RON2 block: -4%

Results for CCCCNCc1cc(Cl)c(OCCC)c(OCC)c1 ?
AMA1 RON2 block: 3%; NS1 function inh: -14%; SARS PLP yeast: inconclusive; Pf growth 96h: 8.3µM*

How did Cc1nc(NCCc2ccccc2)c2oc3ccccc3c2n1 do in these assays?
AMA1 RON2 block: 1%; NS1 function inh: -14%; Pf growth 48h: 1%; SARS PLP yeast: -9%; HCV inhibitor: 10µM*

Results for CCCn1nnnc1-c1ccc(Cl)cc1 ?
AMA1 RON2 block: -7%; NS1 function inh: 20%; Pf growth 48h: -2%; SARS PLP yeast: 22%; HCV inhibitor: -3%; Pf growth 96h: -2%

Results for CCc1nc2ccccc2c(C(=O)OCC(=O)NCc2ccc3c(c2)OCO3)c1C ?
AMA1 RON2 block: -1%; NS1 function inh: -4%; Pf growth 48h: -11%; SARS PLP yeast: -9%; HCV inhibitor: inconclusive; Pf growth 96h: inconclusive

What do the screens show for `COc1ccc(OC)c(-c2cc(C(=O)Nc3cc(C)n(Cc4ccc(Cl)cc4)n3)no2)c1`?
AMA1 RON2 block: 4%; NS1 function inh: -39%; Pf growth 48h: 2.1µM*; SARS PLP yeast: -10%; HCV inhibitor: 11µM*; Pf growth 96h: 0%

How did Cc1ccc2cc3c(N)c(C(=O)Nc4c(C)[nH]c(=O)[nH]c4=O)sc3nc2c1 do in these assays?
AMA1 RON2 block: -6%; NS1 function inh: inconclusive; Pf growth 48h: 3%; SARS PLP yeast: 19%; HCV inhibitor: 4%; Pf growth 96h: inconclusive

Results for COc1ccc(N(C)S(=O)(=O)c2cccc(C(=O)NCC(c3ccco3)N3CCCC3)c2)cc1 (centres undefined) ?
AMA1 RON2 block: 13%; Pf growth 48h: 9.3µM*; SARS PLP yeast: 0%; HCV inhibitor: inconclusive; Pf growth 96h: inconclusive

How did CN1CCN(C(=O)CCCN2C(=O)/C(=C/c3ccc(Cl)cc3)SC2=S)CC1 do in these assays?
AMA1 RON2 block: -8%; Pf growth 48h: inconclusive; SARS PLP yeast: 4%; HCV inhibitor: inconclusive; Pf growth 96h: 10µM*

What do the screens show for `CSc1ccccc1-c1nnc(-c2ccccc2)o1`?
AMA1 RON2 block: 7%; NS1 function inh: -11%; Pf growth 48h: 152%; SARS PLP yeast: -10%; HCV inhibitor: 8.9µM*; Pf growth 96h: 101%

Results for CNC(=S)N(Cc1cc2ccc(OC)cc2[nH]c1=O)CC1CCCO1 (centres undefined) ?
AMA1 RON2 block: -9%; NS1 function inh: 7%; Pf growth 48h: -23%; SARS PLP yeast: 1%; HCV inhibitor: -29%; Pf growth 96h: 13µM*

What do the screens show for `NC(=O)C1CCN(c2nc(-c3ccc4ccccc4c3)cs2)CC1`?
Pf growth 48h: inconclusive; SARS PLP yeast: 2%; Pf growth 96h: inconclusive

What do the screens show for `CCn1c(CCc2ccccc2)nc2ccccc21`?
AMA1 RON2 block: -6%; NS1 function inh: -29%; Pf growth 48h: inconclusive; SARS PLP yeast: -1%; HCV inhibitor: -17%; Pf growth 96h: 0.13µM*

What do the screens show for `O=C(C1CCN(Cc2nc(-c3ccc(Cl)cc3)no2)CC1)N1CCOCC1`?
AMA1 RON2 block: -10%; NS1 function inh: -1%; Pf growth 48h: 26%; SARS PLP yeast: 3%; HCV inhibitor: -12%; Pf growth 96h: 0%

What do the screens show for `Cc1cccc(NC(=O)CSc2nnc3ccc(-c4ccccn4)nn23)c1`?
AMA1 RON2 block: -10%; Pf growth 48h: -30%; SARS PLP yeast: 0%; HCV inhibitor: 3%; Pf growth 96h: inconclusive

Results for CCN(CC)c1ccc(C(=S)NCc2ccccc2)cc1 ?
AMA1 RON2 block: -8%; NS1 function inh: 2%; Pf growth 48h: -12%; SARS PLP yeast: -2%; HCV inhibitor: -8%; Pf growth 96h: inconclusive

How did CCOC(=O)c1c(NC(=O)CSc2nc3cc(Cl)ccc3c(=O)n2Cc2ccco2)sc(C(=O)N(C)C)c1C do in these assays?
AMA1 RON2 block: 62%; NS1 function inh: 29%; Pf growth 48h: 5.9µM*; SARS PLP yeast: -11%; HCV inhibitor: inconclusive; Pf growth 96h: 4.1µM*

Results for CCc1noc(C)c1C(=O)N1CCC(CCC(=O)Nc2cccc(OC)c2)CC1 ?
AMA1 RON2 block: -6%; NS1 function inh: -6%; Pf growth 48h: inconclusive; SARS PLP yeast: 1%; HCV inhibitor: inconclusive; Pf growth 96h: 16%

How did Cc1c(C#N)c2ccccc2n1CC(=O)NCC1CCCO1 (centres undefined) do in these assays?
AMA1 RON2 block: -1%; NS1 function inh: 8%; Pf growth 48h: -13%; SARS PLP yeast: 6%; HCV inhibitor: 0%; Pf growth 96h: inconclusive

Results for CCOc1cc(CNCCc2c[nH]c3ccccc23)cc(Cl)c1OCC(N)=O ?
AMA1 RON2 block: -4%; NS1 function inh: 2%; Pf growth 48h: inconclusive; SARS PLP yeast: 0%; HCV inhibitor: inconclusive; Pf growth 96h: 4.7µM*

How did CC(=O)N1c2ccc(S(=O)(=O)N3CCC(C(=O)NCc4ccc(C)cc4)CC3)cc2CC1C (centres undefined) do in these assays?
AMA1 RON2 block: 5%; NS1 function inh: 1%; Pf growth 48h: inconclusive; SARS PLP yeast: -1%; HCV inhibitor: inconclusive; Pf growth 96h: 12µM*

How did CN(C(=O)c1cccc(NC(=O)Cc2ccc(NC(=O)C3CCCN(C(=O)CCc4ccccc4)C3)cc2)c1)C1CCCC1 (centres undefined) do in these assays?
AMA1 RON2 block: -5%; HCV inhibitor: inconclusive

How did CN(C(=O)CCN1C(=O)c2ccccc2C1=O)c1ccccc1 do in these assays?
AMA1 RON2 block: -5%; NS1 function inh: -1%; Pf growth 48h: 3%; SARS PLP yeast: -7%; HCV inhibitor: 2%; Pf growth 96h: 14%

Screening results: PubChem, National Center for Advancing Translational Sciences (NCATS)
